Experimental findings from PubChem BioAssay are described below.

The target of experiment [1] is Albumin (Bos taurus) (UniProt P02769). Kind of experiment: bovine serum albumin binders on microarray, profiling panel, artefact control for SMM control protein annotation, biochemical, small-molecule microarray, Alexa647 label, 635/667 nm fluorescence (AID 1118).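 Further: score merges 667 nm emission intensity and signal-to-noise per printed compound spot.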 Conditions: BSA-A647 binding, fluorescence 635 nm, higher = more signal.
Experiment [2] is described as follows: small-molecule microarray binders of probe aXIP, primary screen, biochemical, NeuroSMM set, 635/667 nm fluorescence (AID 1119).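 Further: probe is the protein aXip251-270 applied at 1 µg/mL to compound-printed slides; binding of probe to printed compounds measured as 667 nm fluorescence plus signal to noise.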 The following applies: higher = more signal, called active from +8 up or from −8 down.
Experiment [3] is described as follows: small-molecule binders of probe aNOTCH3, primary screen, biochemical, small-molecule microarray, 635/667 nm fluorescence (AID 1120).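 Further: probe is a biotin-tagged antibody raised against NOTCH3 rather than NOTCH3 protein; score merges spot fluorescence near 667 nm with spot signal to noise.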 Conditions: higher = more signal.
Experiment [4] in a line: small-molecule binders of probe aNOTCH2, primary screen, biochemical, small-molecule microarray, 635/667 nm fluorescence (AID 1121).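 Further: score merges feature fluorescence read at 667 nm with its signal to noise.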 The following applies: higher = more signal.
For experiment [5], the target named is Carbonic anhydrase 2 (Homo sapiens) (UniProt P00918). Kind of experiment: CAII small-molecule binders, profiling panel, biochemical, small-molecule microarray, Alexa647-labelled CAII (AID 1122). Conditions: CAII-A647 binding fluorescence, higher = more signal.
Experiment [6] can be described thus: COS7 lysate on small-molecule microarray, probe aHis, 635 nm (AID 1123).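 Further: z-score combines 667nm fluorescence intensity with signal-to-noise per printed compound spot.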 Conditions: COS7 cell lysate, fluorescence, higher = more signal.
Experiment [7] is described as follows: compound binding in COS7 lysate, probe aLAP1, primary screen, cell lysate, small-molecule microarray (AID 1124).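 Further: lysate comes from COS7 cells expressing LAP1 and is applied at 0.3 µg/mL; score merges spot fluorescence near 667 nm with signal-to-noise over triplicate slides.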 Conditions: probe aLAP1, fluorescence, higher = more signal.
Experiment [8] concerns Sam68 (KHDRBS1). Kind of experiment: Sam68 small-molecule binders, primary screen, biochemical, small-molecule microarray, 635 nm fluorescence (AID 1125).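 Further: score merges 667 nm channel intensity with signal to noise over triplicate slides.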 The following applies: small-molecule microarray binding, higher = more signal.
For experiment [9], the system named is Chordin-like protein 2 (CHRDL2). Kind of experiment: CHRDL2 small-molecule binders, primary screen, biochemical, small-molecule microarray, 635 nm fluorescence (AID 1126).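 Further: printed compound slides probed with Chrdl2 protein at 4 µg/mL for 1 h at 4 C; score merges 667 nm emission intensity with signal to noise over three replicate slides.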 The following applies: small-molecule microarray binding, fluorescence 635 nm; higher = more signal.
Experiment [10] deals with Concanavalin-A (Canavalia ensiformis) (UniProt P02866). Kind of experiment: ConA small-molecule binders, primary screen, artefact control for SMM control protein annotation, biochemical, small-molecule microarray, Alexa647 label, 635 nm (AID 1127).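 Further: z combines 667 nm emission intensity with signal-to-noise across three replicate slides.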 The following applies: ConA-A647 binding fluorescence, higher = more signal.
Experiment [11] is described as follows: anti-His antibody binders, primary screen, artefact control for SMM control protein annotation, biochemical, small-molecule microarray, 635 nm fluorescence (AID 1128).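 Further: score merges feature fluorescence with signal-to-noise for each printed compound spot.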 The following applies: anti-His Alexa647 antibody binding, higher = more signal.
For experiment [12], the system named is Human papillomavirus type 1a E7 protein (residues 1-88). Kind of experiment: HPV1a E7 small-molecule binders, primary screen, biochemical, small-molecule microarray, residues 1-88, 635 nm (AID 1129). The following applies: small-molecule microarray binding, fluorescence 635 nm; higher = more signal.
Experiment [13] addresses Focal adhesion kinase 1 (Homo sapiens) (UniProt Q05397). Kind of experiment: small-molecule microarray binders of FAK, primary screen, biochemical, 635/667 nm fluorescence, BSA, DTT (AID 1130).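 Further: composite of spot emission at 667 nm and signal to noise over triplicate slides.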 Conditions: PTK2 binding, 635 nm fluorescence, higher = more signal.
In experiment [14] the test system is Fibrinogen (Alexa647-labelled). Kind of experiment: fibrinogen binders on compound microarrays, profiling panel, artefact control for SMM control-protein annotation, biochemical, small-molecule microarray, 635/667 nm fluorescence (AID 1131).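 Further: z-score merges 667 nm fluorescence with per-spot signal-to-noise over triplicate slides.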 Conditions: fibrinogen-A647 binding fluorescence, higher = more signal.
Experiment [15] deals with Follistatin (Homo sapiens) (UniProt P19883). Kind of experiment: follistatin binders on small-molecule microarrays, primary screen, biochemical, small-molecule microarray, 635/667 nm fluorescence (AID 1132). The following applies: FST binding, 635 nm fluorescence, higher = more signal.
Experiment [16] addresses Fibroblast growth factor 2 (Homo sapiens) (UniProt P09038). Kind of experiment: FGF2 binders on small-molecule microarrays, primary screen, biochemical, small-molecule microarray, 635/667 nm fluorescence (AID 1133). Conditions: small-molecule microarray binding, FGF2, fluorescence 635/667; higher = more signal.
Experiment [17] can be described thus: mitochondrial membrane potential change in A549 cells, profiling panel, cell-based, JC-1 fluorescence, basal, 24 h, 100 nL (AID 1138).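 Further: A549 lung adenocarcinoma cells under basal conditions with no added stimulus; test concentration not given here.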 The following applies: higher = more signal.
The test system of experiment [18] is Lefty1. Kind of experiment: Lefty1 binders on small-molecule microarrays, primary screen, biochemical, small-molecule microarray, 635/667 nm fluorescence (AID 1139). Conditions: small-molecule microarray binding, fluorescence 635/667; higher = more signal.
The test system of experiment [19] is wheat germ agglutinin (Triticum aestivum), Alexa647-labelled. Kind of experiment: wheat germ agglutinin binders on compound microarrays, profiling panel, artefact control for SMM control-protein annotation, biochemical, small-molecule microarray, 635/667 nm fluorescence (AID 1140).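 Further: score merges 667 nm feature emission with signal to noise over triplicate slides.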 Conditions: WGA-A647 binding, 635 nm fluorescence, higher = more signal.
Experiment [20] has as its target Luciferin 4-monooxygenase (Photinus pyralis) (UniProt P08659). Kind of experiment: firefly luciferase enzyme inhibitors, primary screen, biochemical, luminescence, purified enzyme, 2006 set (AID 1141).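 Further: cell-free assay with purified firefly luciferase at 100 ng per well in PBS; test concentration not given here.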 Conditions: SteadyGlo luminescence, 30 min, higher = more signal, called active from +8 up or from −8 down.

Activity calls are given as the source filed them.

Sequence of Follistatin (Homo sapiens) (P19883 whole entry, looked up): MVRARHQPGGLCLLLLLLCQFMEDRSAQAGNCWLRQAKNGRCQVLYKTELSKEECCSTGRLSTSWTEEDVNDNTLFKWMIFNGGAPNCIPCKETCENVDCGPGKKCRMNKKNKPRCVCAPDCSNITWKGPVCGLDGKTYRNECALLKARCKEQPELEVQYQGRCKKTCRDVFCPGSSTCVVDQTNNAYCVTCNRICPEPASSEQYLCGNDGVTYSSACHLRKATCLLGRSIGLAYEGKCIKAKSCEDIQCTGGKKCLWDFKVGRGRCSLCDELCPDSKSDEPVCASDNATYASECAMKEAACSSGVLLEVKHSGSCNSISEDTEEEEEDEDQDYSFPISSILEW
Sequence of Albumin (Bos taurus) (P02769 whole entry, looked up): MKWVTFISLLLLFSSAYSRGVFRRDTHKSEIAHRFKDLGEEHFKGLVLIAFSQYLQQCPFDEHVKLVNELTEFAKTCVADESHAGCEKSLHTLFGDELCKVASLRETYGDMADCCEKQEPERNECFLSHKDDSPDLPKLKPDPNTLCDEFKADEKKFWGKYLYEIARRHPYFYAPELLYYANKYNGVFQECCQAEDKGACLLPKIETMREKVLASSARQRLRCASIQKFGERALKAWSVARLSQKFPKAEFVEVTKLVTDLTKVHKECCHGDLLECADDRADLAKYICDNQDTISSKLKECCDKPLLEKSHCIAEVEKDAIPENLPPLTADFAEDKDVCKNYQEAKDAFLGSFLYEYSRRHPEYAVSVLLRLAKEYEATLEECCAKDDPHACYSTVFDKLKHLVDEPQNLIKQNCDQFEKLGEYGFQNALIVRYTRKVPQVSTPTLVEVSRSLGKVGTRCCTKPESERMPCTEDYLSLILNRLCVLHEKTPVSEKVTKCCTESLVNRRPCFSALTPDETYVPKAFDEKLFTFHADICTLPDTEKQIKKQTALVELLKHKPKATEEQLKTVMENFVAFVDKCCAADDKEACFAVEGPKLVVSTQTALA
Sequence of Focal adhesion kinase 1 (Homo sapiens) (Q05397 whole entry, looked up): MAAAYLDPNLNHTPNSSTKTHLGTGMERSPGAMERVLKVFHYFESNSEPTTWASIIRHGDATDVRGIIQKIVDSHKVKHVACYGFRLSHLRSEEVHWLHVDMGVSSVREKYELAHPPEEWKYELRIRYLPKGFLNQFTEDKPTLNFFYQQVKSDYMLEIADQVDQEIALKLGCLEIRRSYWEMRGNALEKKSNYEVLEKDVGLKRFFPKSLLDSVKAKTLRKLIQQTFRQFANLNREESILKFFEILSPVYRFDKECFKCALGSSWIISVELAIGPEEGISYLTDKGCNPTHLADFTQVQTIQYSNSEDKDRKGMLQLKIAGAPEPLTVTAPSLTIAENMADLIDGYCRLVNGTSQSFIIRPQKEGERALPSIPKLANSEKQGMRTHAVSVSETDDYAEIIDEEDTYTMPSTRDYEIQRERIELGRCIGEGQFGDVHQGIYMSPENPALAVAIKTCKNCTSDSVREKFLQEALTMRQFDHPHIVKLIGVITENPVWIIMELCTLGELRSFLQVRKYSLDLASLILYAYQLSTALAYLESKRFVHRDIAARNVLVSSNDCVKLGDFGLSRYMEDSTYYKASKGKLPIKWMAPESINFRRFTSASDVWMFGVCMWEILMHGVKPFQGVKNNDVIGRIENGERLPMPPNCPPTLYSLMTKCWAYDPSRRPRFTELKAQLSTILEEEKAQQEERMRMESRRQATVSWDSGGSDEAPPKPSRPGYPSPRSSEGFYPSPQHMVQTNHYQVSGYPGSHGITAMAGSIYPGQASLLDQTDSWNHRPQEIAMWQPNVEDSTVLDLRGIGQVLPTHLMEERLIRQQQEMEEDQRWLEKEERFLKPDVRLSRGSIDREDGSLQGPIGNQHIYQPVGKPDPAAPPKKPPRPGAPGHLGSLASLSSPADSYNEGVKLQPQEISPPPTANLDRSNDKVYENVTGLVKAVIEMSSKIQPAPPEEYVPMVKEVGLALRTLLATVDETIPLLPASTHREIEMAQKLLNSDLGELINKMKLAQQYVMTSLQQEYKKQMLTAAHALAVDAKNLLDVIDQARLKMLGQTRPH
Sequence of Luciferin 4-monooxygenase (Photinus pyralis) (P08659 whole entry, looked up): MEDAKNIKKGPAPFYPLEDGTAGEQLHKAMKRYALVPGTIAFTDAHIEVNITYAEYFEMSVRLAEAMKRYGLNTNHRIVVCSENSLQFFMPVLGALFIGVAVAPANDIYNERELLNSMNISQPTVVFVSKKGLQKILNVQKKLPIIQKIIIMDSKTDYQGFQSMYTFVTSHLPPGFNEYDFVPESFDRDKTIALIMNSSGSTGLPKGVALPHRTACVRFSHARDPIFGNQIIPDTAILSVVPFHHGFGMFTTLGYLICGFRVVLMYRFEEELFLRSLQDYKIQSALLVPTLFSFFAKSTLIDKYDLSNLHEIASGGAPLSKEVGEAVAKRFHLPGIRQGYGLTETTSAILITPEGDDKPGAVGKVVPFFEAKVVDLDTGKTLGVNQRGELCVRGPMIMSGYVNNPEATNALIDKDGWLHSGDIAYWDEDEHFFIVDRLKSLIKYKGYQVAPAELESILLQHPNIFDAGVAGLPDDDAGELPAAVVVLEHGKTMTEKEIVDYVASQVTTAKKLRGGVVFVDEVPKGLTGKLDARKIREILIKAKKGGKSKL
Sequence of Concanavalin-A (Canavalia ensiformis) (P02866 whole entry, looked up): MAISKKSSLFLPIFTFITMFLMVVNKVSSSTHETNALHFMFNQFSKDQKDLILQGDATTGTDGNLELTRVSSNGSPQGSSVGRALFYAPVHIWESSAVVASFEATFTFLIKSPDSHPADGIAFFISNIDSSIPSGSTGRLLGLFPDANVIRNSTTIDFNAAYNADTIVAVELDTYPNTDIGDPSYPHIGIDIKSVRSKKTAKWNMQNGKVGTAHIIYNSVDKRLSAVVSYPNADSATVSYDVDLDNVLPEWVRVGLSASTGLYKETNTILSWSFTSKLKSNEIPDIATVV
Sequence of Fibroblast growth factor 2 (Homo sapiens) (P09038 whole entry, looked up): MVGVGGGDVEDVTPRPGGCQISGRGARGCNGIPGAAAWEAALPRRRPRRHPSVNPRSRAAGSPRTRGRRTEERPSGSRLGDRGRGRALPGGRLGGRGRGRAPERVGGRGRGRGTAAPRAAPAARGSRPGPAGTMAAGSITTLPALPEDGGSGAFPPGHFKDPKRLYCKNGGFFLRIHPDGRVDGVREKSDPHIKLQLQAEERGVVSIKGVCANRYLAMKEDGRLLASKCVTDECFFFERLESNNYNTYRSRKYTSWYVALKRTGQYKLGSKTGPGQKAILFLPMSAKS

As to `COC(=O)C1=CCC(c2cccc(Cl)c2)O1` (stereo not given), the composite z-score was 0.431 in [1]; -0.112 in experiment [3]; -0.0907 in [4]; 0.483 in [5]; -0.21 in [6]; -0.201 in experiment [7]. The composite z-score is 0.137 in experiment [8]; -0.667 in experiment [9]; 0.247 in experiment [10]; 0.192 in [11]; 0.24 in experiment [12]; -0.126 in [13]. For the same molecule, the composite z-score in [14] is 0.346; in experiment [15] it was -0.399; in experiment [16], -0.473; in experiment [18], -0.319; in [19] it was -0.455. For the same molecule, the composite Z-score in experiment [2] was 0.0018 (inactive). Also, the z-score is -0.816 in experiment [17] and 1.74 (inactive) in experiment [20].

For `CC1(C)OCC(C(O)C2=CCCCC2=O)CO1` (stereo not given), the composite z-score is 0.157 in [1]; 0.119 in experiment [3]; 0.148 in [4]; 0.548 in [5]; 0.395 in [6]; 0.697 in experiment [7]. Besides, the composite z-score in [8] was determined as 0.826; in experiment [9], 0.883; in [10] it was 1.01; in experiment [11], 0.485; in [12], 0.279; in experiment [13], 0.0102. In addition, the composite z-score in [14] worked out at 0.945; in [15], 0.97; in [16], 0.938; in experiment [18], 1.33; in [19], 0.731. The composite Z-score in experiment [2] is 0.0887 (inactive). The z-score in experiment [17] is -0.867; in [20] it was 0.114 (inactive).

As for `COCCOC(=O)N1C(=O)[C@@]2(c3cc(C#Cc4ccc(OC)cc4)ccc31)[C@H](c1ccc(O)cc1)N1[C@H](c3ccccc3)[C@H](c3ccccc3)OC(=O)[C@H]1[C@@H]2C(N)=O`, the composite z-score in [1] is 0.595; in experiment [3] it was 0.357; in experiment [4], -0.108; in experiment [5], 0.48; in experiment [6], 1.52; in experiment [7], 0.364. For the same molecule, the composite z-score in [8] amounted to 1.29; in [9] it was 0.356; in experiment [10] it was 1.12; in experiment [11], 0.308; in experiment [12], 1.17; in experiment [13], 0.126. Also, the composite z-score in experiment [14] is 0.972; in experiment [15], 1.3; in [16] it was 0.852; in experiment [18], 0.728; in experiment [19], 0.779. For the same molecule, the composite Z-score in experiment [2] was 0.0583 (inactive). The z-score in experiment [17] was -1.47; in [20], 0.556 (inactive).

As to `C#C[C@@H]1Oc2ccccc2S(=O)(=O)N2CCC[C@H]12`, the composite z-score in experiment [1] was -0.13; in experiment [3], -0.063; in experiment [4], -0.185; in experiment [5], 0.256; in experiment [6] it was -1.2; in experiment [7], -0.34. In addition, the composite z-score in experiment [8] was -1.29; in experiment [9], 0.424; in [10], -0.512; in experiment [11] it was 0.104; in experiment [12], -0.283; in experiment [13] it was 0.193. For the same molecule, the composite z-score in [14] is -0.635; in experiment [15], 0.562; in experiment [16], 0.155; in experiment [18], 0.0495; in [19], -0.249. Also, in experiment [2], the composite Z-score is 0.235 (inactive). Moreover, the z-score in [17] was -0.273; in [20] it was -0.0351 (inactive).

Take `CCOC(=O)C1=CCC(c2cc3ccccc3[nH]2)NC1` (stereo not given): the composite z-score in experiment [1] was 0.653; in experiment [3] it was 0.173; in experiment [4] it was 0.069; in experiment [5], 0.63; in experiment [6], 1.7; in experiment [7], 0.944. The composite z-score in experiment [8] is 0.689; in experiment [9] it was 0.215; in [10], -0.668; in [11], 0.693; in experiment [12], 1.13; in [13], 1.22. Moreover, the composite z-score in experiment [14] was -0.288; in [15], 1.12; in experiment [16] it was -0.356; in experiment [18], -0.439; in experiment [19], 1.06. Besides, the composite Z-score in experiment [2] was 0.0894 (inactive). The z-score was 0.642 in experiment [17] and -3.19 (inactive) in [20].

On to `CCN1C(=O)[C@H]2[C@H]3[C@H](O)[C@H](O)CC(=NOCC=C(C)CCC=C(C)C)[C@H]3CC[C@H]2C1=O`, for which the composite z-score is -1.33 in [1]; 0.0876 in experiment [3]; -0.182 in experiment [4]; 0.578 in experiment [5]; 0.41 in [6]; 0.714 in experiment [7]. Further, the composite z-score in experiment [8] is 1.3; in experiment [9], 1.3; in [10], -0.0616; in experiment [11], 0.918; in [12] it was 1.1; in experiment [13], 0.123. Moreover, the composite z-score in experiment [14] is 0.0065; in [15] it was 1.26; in [16], 1.51; in [18], 1.58; in experiment [19], -0.207. Also, the composite Z-score in experiment [2] was -0.768 (inactive). The z-score in [17] is -0.298; in [20], -0.279 (inactive).

In the case of `CCN1C(=O)[C@H]2[C@H]3[C@H](O)[C@H](O)CC(=NOCc4ccccc4)[C@H]3CC[C@H]2C1=O`, the composite z-score in experiment [1] was -0.0796; in [3], 0.0258; in experiment [4] it was -0.041; in experiment [5], 0.336; in [6] it was 0.452; in [7], 0.491. The composite z-score was -0.144 in experiment [8]; 0.248 in experiment [9]; 0.21 in [10]; -0.364 in [11]; 0.359 in experiment [12]; 0.155 in experiment [13]. Besides, the composite z-score in experiment [14] is 0.443; in experiment [15] it was 0.213; in [16], 0.22; in experiment [18], 0.228; in experiment [19], -0.077. In experiment [2], the composite Z-score is 0.0894 (inactive). Moreover, the z-score in experiment [17] was -0.442; in experiment [20], 0.243 (inactive).
